Reference: the supplement of paper PMC10127200
Structures can show the parent of a compound that is named as a salt.

test system: DU145; test: Euclidean distance of Cell Painting phenotypic profile (signed KS, 77 features) to DMSO centroid (dimensionless distance); 5 or 10 uM (library dependent); higher = stronger phenotypic change vs DMSO (phenoactivity); conditions: 48 h
Procedure, shortened: (§1)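 Library compounds were applied at 10 or 5 uM, depending on the library, with 0.1% DMSO final, for 48 h to five cancer lines and a healthy fibroblast line. After staining, cells were imaged confocally at 20X across 9 fields per well, and Harmony extracted 77 features, each scored as a signed Kolmogorov-Smirnov statistic against vehicle wells on the same plate. Phenoactivity is the Euclidean distance between each profile and the median vehicle profile, with profiles first plate-position corrected, correlation-weighted and averaged over replicates at the top dose.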

| SMILES | Euclidean distance |
| --- | --- |
| CCC(CC)CC1(C(=O)Nc2ccccc2SC(=O)C(C)C)CCCCC1 | 0.832 |
| Brc1c(NC2=NCCN2)ccc2nccnc12 [Brimonidine Tartrate] | 0.478 |
| Cc1cc(C)c(Nc2ccnc(Nc3ccc(C#N)cc3)n2)c(C)c1 [Dapivirine (TMC120)] | 1.87 |
| N=C(N)NC(=O)Cc1c(Cl)cccc1Cl [Guanfacine Hydrochloride] | 1.05 |
| CO[C@H]1C[C@@H]2CC[C@@H](C)[C@@](O)(O2)C(=O)C(=O)N2CCCC[C@H]2C(=O)O[C@H]([C@H](C)C[C@@H]2CC[C@@H](OCCO)[C@H](OC)C2)CC(=O)[C@H](C)/C=C(\C)[C@@H](O)[C@@H](OC)C(=O)[C@H](C)C[C@H](C)/C=C/C=C/C=C/1C [Everolimus (RAD001)] | 2.74 |

test system: FB; test: as above; conditions: 48 h
Procedure, shortened: as §1

| SMILES | Euclidean distance |
| --- | --- |
| O=C1c2cccc(O)c2C(=O)c2c(O)cccc21 [Danthron] | 0.924 |
| Cc1c(-c2cnccn2)ssc1=S [Oltipraz] | 0.877 |
| CO[C@H]1/C=C/O[C@@]2(C)Oc3c(C)c(O)c4c(O)c(c(/C=N/N5CCN(C)CC5)c(O)c4c3C2=O)NC(=O)/C(C)=C\C=C\[C@H](C)[C@H](O)[C@@H](C)[C@@H](O)[C@@H](C)[C@H](OC(C)=O)[C@@H]1C [Rifampin] | 1.36 |
| C/C(=N\NC(=S)N1CCC1)c1ccccn1 | 3.45 |
| Cc1nnc(SCC2=C(C(=O)O)N3C(=O)[C@@H](NC(=O)Cn4cc(Cl)c(=O)c(Cl)c4)[C@H]3SC2)s1 [Cefazedone] | 1.16 |
| CC(=O)OCC[N+](C)(C)C [Acetylcholine iodide] | 0.877 |
| CCCC(=O)Nc1cccc(NC(=O)c2ccccc2Br)c1 | 1.14 |
| Nc1ncn([C@@H]2O[C@H](CO)[C@@H](O)[C@H]2O)c(=O)n1 [Azacitidine] | 2.79 |
| O=C(/C=C/C#Cc1cccc(NS(=O)(=O)c2ccccc2)c1)NO [Oxamflatin] | 4.53 |
| CNCCc1ccccn1 [Betahistine mesylate] | 0.999 |
| COc1ccc2cc([C@H](C)C(=O)O)ccc2c1 [Naproxen] | 0.816 |
| OCC(O)CN1CCN(c2ccccc2)CC1 (centres undefined) [Dropropizine] | 1.1 |
| C=CC(=O)Nc1cccc(Nc2nc(Nc3ccc(N4CCN(C(C)=O)CC4)cc3OC)ncc2C(F)(F)F)c1 | 1.01 |
| C/C(=C\c1ccc(C(=O)O)cc1)c1ccc2c(c1)C(C)(C)CCC2(C)C [TTNPB (Arotinoid Acid)] | 2.49 |
| COc1cc2nc(N3CCN(C(=O)C4CCCO4)CC3)nc(N)c2cc1OC (centres undefined) [Terazosin HCl] | 1.15 |
| C=C1/C(=C\C=C2/CCC[C@]3(C)[C@@H]([C@H](C)CCCC(C)C)CC[C@@H]23)C[C@@H](O)C[C@@H]1O [Alfacalcidol] | 1.73 |
| COc1ncc(-c2ccc3nccc(-c4ccnnc4)c3c2)cc1NS(=O)(=O)c1ccc(F)cc1F | 3.96 |
| CNC(=O)CN(CCN(CCN(CC(=O)[O-])CC(=O)NC)CC(=O)[O-])CC(=O)[O-].O.[Gd+3] [Gadodiamide Hydrate] | 1.38 |
| CC(C)Cc1ccc(C(C)C(=O)O)cc1 (centres undefined) [Ibuprofen] | 0.827 |
| O=C1[C@H]2CCCC[C@H]2C(=O)N1CCCCN1CCN(c2nsc3ccccc23)CC1 [Perospirone hydrochloride] | 1.59 |

| SMILES | Euclidean distance |
| --- | --- |
| CC(=O)Oc1cc(C(C)C)c(OCCN(C)C)cc1C [Moxisylyte hydrochloride] | 1.12 |
| OCc1cc([C@@H](O)CNCCCCCCOCCOCc2c(Cl)cccc2Cl)ccc1O [Vilanterol Trifenate] | 1.28 |
| CC[C@H]1OC(=O)[C@H](C)[C@@H](O[C@H]2C[C@@](C)(OC)[C@@H](O)[C@H](C)O2)[C@H](C)[C@@H](O[C@@H]2O[C@H](C)C[C@H](N(C)C)[C@H]2O)[C@](C)(O)C[C@@H](C)CN(C)[C@H](C)[C@@H](O)[C@]1(C)O [Azithromycin] | 1.53 |
| CN(C)C1CCN(C(=O)c2ccc(NC(=O)Nc3ccc(-c4nc(N5CCOCC5)nc(N5CCOCC5)n4)cc3)cc2)CC1 | 4.95 |
| O=C(O)C1(C(=O)O)CCC1.[NH2-].[NH2-].[Pt+2] [Carboplatin] | 2.23 |
| O=C(N/N=C/c1ccc(O)c(O)c1)c1cc2ccccc2cc1O [Dynasore] | 0.928 |
| C[C@@H](NC(=O)c1ncnc(N)c1Cl)c1ncc(C(=O)Nc2cc(C(F)(F)F)c(Cl)cn2)s1 | 1.41 |
| CCCC(CCC)C(=O)O [Valproic acid sodium salt (Sodium valproate)] | 0.529 |
| Clc1ccc(C(Cn2ccnc2)OCc2csc3c(Cl)cccc23)c(Cl)c1 (centres undefined) [Sertaconazole nitrate] | 1.26 |
| Cc1cc(Nc2ccc(NC(=O)c3ccc(Nc4ccnc5ccccc45)cc3)cc2)nc(N)n1 | 5.18 |
| C=C1/C(=C\C=C2/CCC[C@]3(C)[C@@H]([C@H](C)/C=C/[C@@H](O)C4CC4)CC[C@@H]23)C[C@@H](O)C[C@@H]1O [Calcipotriene] | 2.13 |
| CONC(=O)c1ccccc1Nc1cc(Nc2cc(C)nn2C(C)C)ncc1Cl | 2.01 |
| O=C1OC2(c3ccc(O)cc3Oc3cc(O)ccc32)c2ccccc21 [Fluorescein] | 0.881 |
| C[C@H]1[C@H](NC(=O)/C(=N\OC(C)(C)C(=O)O)c2csc(N)n2)C(=O)N1S(=O)(=O)O [Aztreonam] | 1.15 |
| CCC(CC)CC1(C(=O)Nc2ccccc2SC(=O)C(C)C)CCCCC1 | 1 |
| Brc1c(NC2=NCCN2)ccc2nccnc12 [Brimonidine Tartrate] | 0.739 |
| Cc1cc(C)c(Nc2ccnc(Nc3ccc(C#N)cc3)n2)c(C)c1 [Dapivirine (TMC120)] | 1.33 |
| N=C(N)NC(=O)Cc1c(Cl)cccc1Cl [Guanfacine Hydrochloride] | 1.09 |
| CO[C@H]1C[C@@H]2CC[C@@H](C)[C@@](O)(O2)C(=O)C(=O)N2CCCC[C@H]2C(=O)O[C@H]([C@H](C)C[C@@H]2CC[C@@H](OCCO)[C@H](OC)C2)CC(=O)[C@H](C)/C=C(\C)[C@@H](O)[C@@H](OC)C(=O)[C@H](C)C[C@H](C)/C=C/C=C/C=C/1C [Everolimus (RAD001)] | 3.19 |
